Hits are enriched below; roughly 21% of the tested compounds scored in any of these assays.
NS1 function inh: blocks influenza NS1 protein function | Potency, µM (titrated, usually from 46.1 µM) | 270,000 tested, 0.4% active; calls by dose curve; also: actives are rising curves; nearly all actives have a fitted effect of over 50% in size
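A cell-based growth assay was used: compounds that relieve NS1-induced slow growth of budding yeast raise OD600. Assay medium was yeast nitrogen base with ammonium sulphate and -URA supplement, pH 6.0, with 2% galactose.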
Sm TGR inh: blocks Schistosoma mansoni thioredoxin glutathione reductase. Q962Y6. purified TGR, DTNB reduction, TNB absorbance 405 nm. Potency, µM (doses to about 114 µM), most hits filed as inhibitors. 360,000 tested, 3% active. AID 485364; also: nearly all actives have a fitted effect of over 60% in size
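First, TGR (20 nM dispensed) and NADPH were mixed with compound. Second, a 15 min room-temperature incubation followed. Third, further NADPH and then DTNB were added to start the reaction. Finally, TNB absorbance was monitored kinetically.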
CHX counter: counter-screen hit for Shiga toxin inhibitors, cycloheximide | cell reporter, cycloheximide protein synthesis inhibition counterscreen | max response, % | 300,000 tested, 12% active | AID 2314; in the data active = max response mostly above about 13%, no sharp cut-off; inactive = mostly below about 14%; also: read at 38.3 µM for the half of the compounds with a filed dose
Pf growth 48h: P. falciparum growth inhibition at 48 hours (one generation). P. falciparum luciferase growth in erythrocytes, 48 h. Potency, µM (series often up to 28.7 µM), actives largely listed as inhibitors. 310,000 tested, 5.9% active. AID 504832
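Here the parasites carry a stable luciferase gene and grow inside erythrocytes in Albumax-based RPMI medium with compound for one erythrocytic cycle. Activity is scored as loss of luminescent signal.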
Shiga toxin inh: blocks Shiga toxin action in Vero cells; Vero cells, Shiga toxin protein synthesis inhibition reporter; inhibition, % at 38.7 µM; 290,000 tested, 9.2% active; AID 2315; in the data active = inhibition mostly above about 28%, no sharp cut-off; inactive = mostly below about 43%
Pf growth 96h: P. falciparum growth inhibition at 96 hour, primary screen for plastid delayed-death inhibitors. 320,000 tested, 6.9% active. P. falciparum luciferase reporter growth, 96 h. Potency, µM (titrated, usually from 28.7 µM), hits mostly inhibitors. AID 504834
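P. falciparum expressing integrated firefly luciferase, in erythrocytes at 2% hematocrit, 0.05% parasitemia, incubated with compounds 96 h at 37 C, 5% CO2. Growth inhibition read as loss of luminescence; two-generation exposure targets delayed-death apicoplast inhibitors.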
A number is an active result; i = inactive; ? = inconclusive; nt = not tested or not shown; [ ] = another dose, or the depositor's remark. Unless noted, calls follow the shape of the dose curve; as a rule, active = well fitted curve in the direction sought with a large enough effect; inconclusive = small, poorly fitted or top-dose-only effect, or another doubt; inactive = no such curve, though single readings can be large; an effect the other way counts as inactive or inconclusive.

SMILES	NS1 function inh	Sm TGR inh	CHX counter	Pf growth 48h	Shiga toxin inh	Pf growth 96h
Cc1ccc(NC(=O)CSc2nc3ccccc3c(=O)n2CCCC(=O)NCCCN2CCOCC2)cc1C	nt	i	i	?	i	13µM
Cc1c(Cl)c([N+](=O)[O-])nn1CCCC(=O)NCCc1ccccc1	nt	i	31	i	102	7.4µM
Fc1ccccc1/C=C1\CCCC2=C1Nc1nnnn1C2c1ccccc1F (configuration not stated)	i	6.31µM	i	i	i	i
CNC(=O)[C@@]1(C)C=C[C@@H](Cc2ccccc2)N1C(=O)OC	i	i	22	i	i	i
COC(=O)c1ccccc1NC(=O)C1CC(c2ccc(F)cc2)=NO1 (configuration not stated)	i	?	i	i	i	10µM
Cc1ccc(C(=O)N(CCc2ccccc2)Cc2ccccc2)cc1S(=O)(=O)N1CCCCC1	nt	i	nt	13µM	nt	8.3µM
CC(C)(C)OC(=O)NC(Cc1ccccc1)C(=O)N1CCC(C(=O)NCC(=O)Nc2ccc(F)cc2)CC1 (configuration not stated)	i	i	i	?	i	12µM
CCOc1cc(C(=O)OCC(=O)Nc2ccc(F)cc2Cl)ccc1OCC(=O)N1CCOCC1	nt	i	nt	i	nt	i
Cc1ccc(S(=O)(=O)N(CCC#N)C2CCCCC2)c2nsnc12	i	i	i	i	i	i
C/C1=C\[C@@H](C)C/C=C/[C@H]2[C@@H]3O[C@]3(C)[C@@H](C)[C@H]3[C@H](Cc4c[nH]c5ccccc45)NC(=O)[C@]32C(=O)/C=C/C(=O)[C@@H]1O	i	i	i	0.29µM	i	i
Cc1cccc(Nc2ccc([N+](=O)[O-])cc2C(=O)O)c1	i	i	28	i	i	i
Cc1ccc(-n2c(=O)[nH]c3cc(C(=O)NCc4ccccc4)ccc3c2=O)cc1	nt	i	nt	nt	nt	nt
O=C(COc1cc2oc(=O)c3c(c2cc1Cl)CCC3)N1C[C@H]2C[C@@H](C1)c1cccc(=O)n1C2	i	i	i	?	i	?
O=C(Nc1ccc(Cl)cn1)c1cc2ccccc2o1	i	i	66	i	105	nt
CC(OC(=O)CC(C)c1ccccc1)C(=O)Nc1ccc(Cl)cn1 (configuration not stated)	nt	i	nt	?	nt	i
COc1cc2c3c(c1)c(N=NC(N)=S)c(O)n3C(C)(C)C=C2C	i	i	i	10.4µM	i	6.57µM
Cc1cn2c(=O)c(S(=O)(=O)Nc3ccc(OC(F)(F)F)cc3)c(C)nc2s1	nt	i	nt	nt	nt	nt
CN(CC1CCOCC1)C(=O)CC1C(=O)NCCN1Cc1ccc(Cl)c(F)c1 (configuration not stated)	i	28µM	i	i	i	i
Cc1ccc(NC(=O)CC2=NC(=O)C(CC(=O)Nc3ccccc3C)S2)cc1 (configuration not stated)	nt	i	i	i[5.75 µM]	i	i[5.75 µM]
CCOc1cc(C(=O)Nc2ccc(S(=O)(=O)Nc3cc(C)on3)cc2)cc(OCC)c1OCC	i	i	i	?	i	10µM
O=C(NCCCn1ccnc1)c1cc(Cl)cc(Cl)c1	i	i	i	i	i	i
COc1ccc(/C=N/NC(=O)c2cccc(NC(=O)c3ccccc3)c2)c(C(=O)O)c1OC	i	i	32	i	i	i
O=C(Nc1cc(Cl)ccc1Cl)N1CCCC1	i	i	i	i	i	?
COc1cc(-c2noc(CCC(N)=O)n2)cc(OC)c1OC	i	i	i	i	i	9.3µM
CC1CCC(C(C)C)C(OC(=O)C[n+]2cc(-c3ccc(Cl)cc3)n3c2CCCCC3)C1 (configuration not stated)	nt	i	i	2.94µM	i	2.94µM
SMILES	NS1 function inh	Sm TGR inh	CHX counter	Pf growth 48h	Shiga toxin inh	Pf growth 96h
O=C(C1CC1)N1CCN(c2ccc(O)cc2)CC1	i	i	i	?	i	?
Cc1nnc(SCC(=O)N2CCCc3ccccc32)[nH]c1=O	i	i	23	nt	i	i
CC(=O)c1ccc(NC(=O)c2ccc3nc(C)sc3c2)cc1	i	i	87	i	nt	i
C/C(CCc1oc2ccccc2c1-c1ccc(C)o1)=N/O	i	20µM	i	i	i	i
CCc1ccc(OCC(=O)NC(=S)Nc2ccc(C(=O)O)cc2)cc1	i	?	i	i	i	i
O=[N+]([O-])c1ccc(/C=N/N/C(=N/c2ccccn2)c2ccccn2)cc1	i	i	39.7	i	i	i
Cc1ccn2c(NC(=O)c3ccco3)c(-c3ccccc3)nc2c1	i	i	i	i	i	4.1µM
Cc1ccc(S(=O)(=O)N2CCN(C(=O)CC(C)C)CC2)cc1	i	i	32	i	81	i
Cc1cc2oc(C(=O)N(Cc3ccc(N(C)C)cc3)CC3CCCO3)c(C)c2cc1Cl (configuration not stated)	nt	i	nt	nt	nt	nt
Cc1ccccc1OCC(=O)NCCCNC(=O)c1ccco1	i	i	i	i	i	i
COc1cc(C(Nc2ccccn2)c2c(NC(=O)c3ccco3)sc(C)c2C)cc(OC)c1OC (configuration not stated)	i	i	29	5.2µM	76	8.3µM
Cc1ccc(-c2nnnn2CS(=O)(=O)c2ccccc2)cc1	i	i	19	i	i	i
CCCN(Cc1cccs1)C(=O)Nc1cc(C)ccc1OC	nt	i	nt	nt	nt	nt
COc1cc(OC)nc(NC(=S)NC(=O)c2ccccc2)n1	i	i	i	?	i	i
O=C(CCCCl)Nc1nc(-c2ccc3c(c2)OCCO3)cs1	i	i	31	i	70	i
CCOC(=O)C1(Cc2cccc(OC)c2)CCCN(Cc2nccn2CC)C1 (configuration not stated)	i	i	i	?	i	12µM
CC(C)(C)NC(=O)CSCc1c(Cl)cccc1Cl	i	i	i	i	i	i
Cc1nc(-c2ccccc2)sc1C1(C)CC(c2c(Cl)cccc2Cl)=NO1 (configuration not stated)	?	i	20.1	i	53.3	i
O=C(Nc1nnc(SCc2cccc(F)c2)s1)c1ccco1	nt	i	i	i	i	i
Cn1c(=O)c2[nH]c(-c3ccc(S(=O)(=O)O)cc3)nc2n(C)c1=O	i	nt	nt	nt	nt	nt
Fc1ccc(-c2cc(-c3nc(-c4cccc(Cl)c4)no3)[nH]n2)cc1	nt	i	nt	nt	nt	nt
